Assay [1] in a line: qHTS assay for small molecule agonists of the antioxidant response element (ARE) signaling pathway measured by Nrf2-dependant transcriptional activity (AID 720636; active = well fitted curve in the direction sought with a large enough effect in the repeat runs; an effect the other way counts as inactive or inconclusive; note: % of control where 0% means no effect). The essentials:
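Quantitative HTS format in HepG2 cells stably expressing an ARE-luciferase reporter; 16 hr compound treatment at 37 C, luciferase signal detected with ONE-Glo.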
A general note: qHTS replaces the single test concentration by a dilution series.

A short description of assay [2]: qHTS assay for small molecule antagonists of the retinoid-related orphan receptor gamma (ROR-gamma) signaling pathway - cell viability counter screen (AID 720652; active = well fitted curve in the direction sought with a large enough effect in the repeat runs; an effect the other way counts as inactive or inconclusive;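 note: CHO reporter cells with doxycycline-induced ROR-gamma expression; series mostly up to about 92 µM; compound exposure lasted 16 hr before ATP read; % is set by controls: 0 for no effect and ±100 for the full control effect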). The essentials:
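Cytotoxicity is quantified via intracellular ATP (CellTiter-Glo luminescence) in doxycycline-induced CHO ROR response element-luciferase reporter cells treated with compound for 16 hr at 37 C, 5% CO2.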

Assay [3] has as its target T1, Hexokinase-4 (Homo sapiens) + Glucokinase regulatory protein (Homo sapiens) (UniProt P35557+Q14397). Nature of the assay: qHTS assay for inhibitors of recombinant human GCK-GKRP interaction: Diaphorase-coupled assay (AID 743205). An outline of the steps: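 Compounds pre-incubated 20 min with substrate, then 10 nM GST-GCK with 10 nM FLAG-GKRP added. GCK activity coupled via G6PDH and diaphorase to resorufin (5 mM glucose, 0.4 mM ATP, 0.15 mM NADP+, pH 7.6), read kinetically over 30 minutes at Ex 525/Em 590 nm.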

Assay [4] addresses T1, Hexokinase-4 (Homo sapiens) + Glucokinase regulatory protein (Homo sapiens). Put plainly: qHTS assay for inhibitors of recombinant human GCK-GKRP interaction: ADP-Glo assay (AID 743206).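 Note: plate controls were DMSO plus enzyme for no effect and no enzyme for full effect.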 The essentials:
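GST-GCK and FLAG-GKRP (15 nM each in the dispensed mix, with 2 uM S6P) react with 0.4 mM ATP and 5 mM glucose (final) in Hepes pH 7.6 for 60 min at room temperature. ADP is measured by ADP-Glo luminescence.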

For assay [5] the target is unchanged. Put plainly: qHTS assay for inhibitors of recombinant human GCK-GKRP interaction: HTRF assay (AID 743207).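 Note: 0% = DMSO with GCK present and -100% = DMSO wells lacking GCK.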 An outline of the steps:
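HTRF binding of 5 nM GST-GCK and 5 nM FLAG-GKRP with 2 uM S6P in pH 7.1 Hepes buffer (MgCl2, KCl, DTT, Tween 20, BSA). Anti-FLAG XL665 and anti-GST donor added, 60 min at room temperature; 665/615 nm read, normalized to with- and without-GCK controls.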

Assay [6] is described as follows: qHTS Assay for Identifying Gametocytocidal Compounds (AID 743244).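 For max response: % is set by controls: 0 for no effect and ±100 for the full control effect; actives lower the fluorescent signal which means gametocytes are killed.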 Note: potency is the fitted concentration of half-maximal effect. The settings on record: P. falciparum 3D7 stage III-V gametocytes, alamarBlue, 72 h; max response: active compounds read low. An outline of the steps:
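Fluorescence at Ex 525/Em 598 nm, recorded 24 h after alamarBlue addition, reports residual metabolic activity of 3D7 gametocytes (stages III–V) following 72 h compound exposure at 37 °C, 5% CO2.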

Assay [7] can be described thus: qHTS assay for cell viability of HEK293 cells (AID 743288). For max response: % is set by controls: 0 for no effect and ±100 for the full control effect. Note: nearly all actives have a fitted effect of over 50% in size. Note: potency is the fitted concentration of half-maximal effect. The settings on record: ATP luminescence (CellTiter-Glo), 18 h; max response: active compounds read low. An outline of the steps: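 Parental HEK293 cells, 2,000 per well, preincubated at least 5 h at 37 C, then exposed to compounds in DMSO for 18 h at 37 C. Viability by CellTiter-Glo ATP luminescence after 30 min at room temperature.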

Assay [8] is described as follows: qHTS assay for small molecule agonists of the antioxidant response element (ARE) signaling pathway measured by Nrf2-dependant transcriptional activity - cell viability counter screen (AID 720653; active = well fitted curve in the direction sought with a large enough effect in the repeat runs; an effect the other way counts as inactive or inconclusive; note: % is set by controls: 0 for no effect and ±100 for the full control effect). The settings on record: ARE-bla HepG2 viability, CellTiter-Glo ATP luminescence, 16 h; active compounds read low. The essentials:
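ARE-bla HepG2 cells (2,000/well) rested 5 hrs at 37C/5% CO2, then exposed to compounds in DMSO for 16 hrs. Viability was read in the same wells as intracellular ATP by luminescence, 30 min at room temperature after reagent addition.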

Assay [9] can be described thus: qHTS assay for cell viability of the p53RE-bla HCT-116 cell line (AID 743292). Note: nearly all actives have a fitted effect of over 55% in size. Note: potency is the fitted concentration of half-maximal effect. An outline of the steps:
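Viability of compound-treated p53RE-bla HCT-116 cells is taken from ATP-dependent luciferase luminescence. Treatment lasts 16 h at 37 C after a 5 h settling period; detection follows 30 min at room temperature.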

Assay [10] can be described thus: qHTS for Activators of Parkin Expression: LOPAC Validation Assay (FLuc Reporter) (AID 720573;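 note: 0% = DMSO and 100% = positive control compounds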). An outline of the steps:
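Neuronal cell line stably expressing FLuc/NLuc coincidence reporter under the Parkin promoter, 1,500 cells/well, dosed 24 h after seeding in 7-point series for 24 h at 37 C. FLuc luminescence read; normalized to DMSO and positive control (100%).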

We go through 22 molecules from PubChem BioAssay (NCATS).

Where “and” joins values, the source holds several entries; their conditions need not be identical. Identical values can stand only once. A number with no mark means an inactive call. Results filed as inconclusive are left out. Calls of active or inactive are those of the source. Unless noted, calls come from the whole dose curve; as a rule, active = well fitted curve in the direction sought with a large enough effect; inconclusive = small, poorly fitted or top-dose-only effect, or another doubt; inactive = no such curve, though single readings can be large; an effect the other way counts as inactive or inconclusive.

T1 sequence (P35557 whole entry, looked up): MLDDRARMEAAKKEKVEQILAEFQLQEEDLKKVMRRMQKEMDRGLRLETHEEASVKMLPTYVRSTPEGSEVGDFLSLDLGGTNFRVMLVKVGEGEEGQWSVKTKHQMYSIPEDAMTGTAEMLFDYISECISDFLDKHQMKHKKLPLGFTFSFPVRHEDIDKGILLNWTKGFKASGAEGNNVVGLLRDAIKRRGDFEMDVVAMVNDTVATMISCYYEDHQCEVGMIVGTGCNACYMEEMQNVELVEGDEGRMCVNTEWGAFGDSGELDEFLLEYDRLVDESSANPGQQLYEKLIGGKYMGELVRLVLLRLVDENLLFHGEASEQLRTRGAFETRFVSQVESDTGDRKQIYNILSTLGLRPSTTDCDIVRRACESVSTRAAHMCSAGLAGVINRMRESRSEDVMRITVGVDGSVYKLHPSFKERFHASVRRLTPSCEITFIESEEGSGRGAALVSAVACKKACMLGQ
T1 sequence (Q14397 whole entry, looked up): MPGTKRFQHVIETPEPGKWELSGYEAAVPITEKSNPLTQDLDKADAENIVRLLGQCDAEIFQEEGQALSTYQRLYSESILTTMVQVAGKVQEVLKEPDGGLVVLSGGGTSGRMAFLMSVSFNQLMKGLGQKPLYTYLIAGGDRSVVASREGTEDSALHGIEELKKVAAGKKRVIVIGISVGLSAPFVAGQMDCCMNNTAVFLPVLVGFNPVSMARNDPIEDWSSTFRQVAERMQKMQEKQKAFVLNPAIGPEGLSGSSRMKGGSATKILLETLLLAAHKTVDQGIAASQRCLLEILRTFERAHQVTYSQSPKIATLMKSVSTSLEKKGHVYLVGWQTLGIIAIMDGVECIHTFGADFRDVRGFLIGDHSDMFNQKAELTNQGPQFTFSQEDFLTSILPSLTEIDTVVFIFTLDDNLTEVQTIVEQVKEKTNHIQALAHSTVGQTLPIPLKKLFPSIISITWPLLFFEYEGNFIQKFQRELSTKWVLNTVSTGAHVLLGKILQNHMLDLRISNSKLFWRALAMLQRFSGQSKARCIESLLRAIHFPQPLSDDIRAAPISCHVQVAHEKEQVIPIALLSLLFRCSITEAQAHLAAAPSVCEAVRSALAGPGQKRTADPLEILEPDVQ

With `Cn1cnc([N+](=O)[O-])c1Sc1ncnc2nc[nH]c12`, the molecule was classed as inactive in assay [1], in assay [2], in assay [3], in assay [4] and in [5]. For the same molecule, the Potency in [6] was 39.8 µM (active) and 1.26 µM (active); in [7], 4.47 µM (active) and 5.01 µM (active).

On to `CN1CCN(CCCN2c3ccccc3Sc3ccc(C(F)(F)F)cc32)CC1`, for which the outcome in assay [3], in [4] and in assay [5] was inactive. For the same molecule, the Potency in assay [6] is 3.16 µM (active).

As for `Cc1ccccc1C(OCCN(C)C)c1ccccc1` (stereo not given), the molecule was classed as inactive in assay [1], in [3], in [4] and in assay [5]. Further, the max response was -8.13% in [8]; 21.5% and -9.62% and 11.5% in assay [6]; -14.1% in [7].

On to `NC(=O)c1cnccn1`, for which the outcome in assay [1], in assay [2], in [3], in assay [4] and in assay [5] was inactive. For the same molecule, the max response in assay [8] is 6.82% and 7.56%; in assay [6] it was -3.29% and 14.5%; in assay [7], 4.61% and 0.671%. The Potency entry in assay [9] was “inactive”.

With `CCN(CC)CCCC(C)Nc1ccnc2cc(Cl)ccc12` (stereo not given), the outcome in [3], in assay [4] and in assay [5] was inactive.

On to `O=c1[nH]cnc2[nH]ncc12`, for which the outcome in assay [1], in assay [2], in [3], in [4] and in assay [5] was inactive. For the same molecule, the max response is -4.44% in assay [8] and 10.5% in [7]. In assay [9], the Potency entry is “inactive”.

In the case of `CCOC(=O)N1CCC(=C2c3ccc(Cl)cc3CCc3cccnc32)CC1`, the result in [3], in [4] and in assay [5] was inactive.

In the case of `CC(C[N+](C)(C)C)OC(N)=O` (stereo not given), the result in assay [10], in assay [3], in assay [4] and in assay [5] was inactive. In assay [6], the max response is 11.1%.

As for `Cc1[nH]c(=O)c(C#N)cc1-c1ccncc1`, the call in [1], in assay [3], in [4] and in [5] was inactive. Further, the max response in assay [8] is 11.3%; in assay [6], -5.95% and 11% and 13.2%; in assay [7], 7.32%. Further, the Potency entry in assay [9] was “inactive”.

In the case of `CC(=O)Oc1ccccc1C(=O)O`, the molecule was called inactive in assay [1], in assay [2], in [3], in assay [4] and in assay [5]. Also, the max response in [8] was -2.6% and -0.828% and 18.8%; in [6], -2.57% and 13.2%; in assay [7], -2.25% and -4.16% and -2.23%. For the same molecule, the Potency result in assay [9] was “inactive”.

Take `NCCc1ccc(O)c(O)c1`: the molecule was called inactive in assay [10], in assay [3], in [4] and in assay [5].

`CC(C)(Sc1ccc(CCN(CCCCC2CCCCC2)C(=O)NC2CCCCC2)cc1)C(=O)O`: the molecule was called inactive in assay [1], in assay [3], in assay [4] and in assay [5]. The max response in assay [8] was 1.89%; in assay [6], 7.17% and -0.948%; in assay [7] it was -6.91%. Also, the Potency in [9] is 12.6 µM (active).

With `c1ccc([C@H]2CN3CCSC3=N2)cc1`, the result in assay [3], in [4] and in [5] was inactive. In assay [6], the max response was 4.37%.

For the molecule `O=C(Nc1nc2ccccc2n1CCN1CCOCC1)c1cccc([N+](=O)[O-])c1`, the result in assay [3], in [4] and in [5] was inactive.

Consider `O=c1n(CCCN2CCN(c3cccc(Cl)c3)CC2)nc2ccccn12`, for which the result in [3], in assay [4] and in assay [5] was inactive. Also, in assay [6], the max response is 8.61% and 11.5%.

In the case of `OC(CCN1CCCCC1)(c1ccccc1)C1CC2C=CC1C2` (stereo not given), the result in assay [3], in assay [4] and in assay [5] was inactive. The max response in assay [6] is -9.9%.

With `O=C1CCC(N2C(=O)c3ccccc3C2=O)C(=O)N1` (stereo not given), the molecule was classed as inactive in assay [1], in assay [3], in assay [4] and in assay [5]. Further, the max response is 1.28% in assay [8]; 18.1% and 27% in assay [6]; -7.06% in [7]. The Potency entry in [9] was “inactive”.

As for `CCCC(CCC)C(=O)O`, the result in assay [1] and in [2] was inactive. Besides, the max response in assay [8] was -3.17% and -14.3% and -4.27%; in [6], 8.46% and 5.84%; in assay [7], 3.06% and -3.28% and -9.08%. Besides, the Potency entry in assay [9] is “inactive”.

`NCCCC(N)(C(=O)O)C(F)F` (stereo not given): the result in assay [3], in [4] and in assay [5] was inactive. For the same molecule, the max response in [6] is 5.66% and 8.03%.

Consider `CCn1cc(C(=O)O)c(=O)c2cc(F)c(N3CCNC(C)C3)c(F)c21` (stereo not given), for which the outcome in [3], in assay [4] and in assay [5] was inactive. In assay [6], the max response is 19.5% and 11.6% and 13.2%.

Turning to `COc1ccc2nc(S(=O)Cc3ncc(C)c(OC)c3C)[nH]c2c1` (stereo not given), the max response is 1.66% in assay [8]; -5.18% and -4.42% in assay [6]; -16.7% in assay [7]. The Potency entry in assay [9] is “inactive”.

In the case of `N[C@@H]1CONC1=O`, the result in [3], in [4] and in assay [5] was inactive. In addition, the max response in assay [6] was 2.44% and 21.1%.
